Compounds without any hit were thinned out: in the full panel of roughly 83,000, 20% have a hit.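 Compound tested at a single concentration for 48 hours in 96-well plates; a percent growth value below 10 was scored as active.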 A number with no mark means an inactive call. Calls of active or inactive are those of the source.
Assays:
Assay in all cases: NCI-60 one-dose screen, 48 h (100 = growth as untreated, 0 = no growth, -100 = all killed)
SK-MEL-2 melanoma = conditions: 10 µM unless noted
EKVX NSCLC = conditions: 10 µM
SN12C renal = conditions: 10 µM unless noted
UO-31 renal = conditions: 10 µM unless noted
TK-10 renal = conditions: 10 µM unless noted
ACHN renal = conditions: 10 µM unless noted
CAKI-1 renal = conditions: 10 µM unless noted
A498 renal = conditions: 10 µM unless noted
CCRF-CEM leukemia = conditions: 10 µM
MOLT-4 leukemia = conditions: 10 µM unless noted
SR leukemia = conditions: 10 µM unless noted
RPMI-8226 leukemia = conditions: 10 µM unless noted
OVCAR-8 ovarian = conditions: 10 µM unless noted
OVCAR-5 ovarian = conditions: 10 µM unless noted
OVCAR-4 ovarian = conditions: 10 µM unless noted
SK-OV-3 ovarian = conditions: 10 µM unless noted
IGROV1 ovarian = conditions: 10 µM unless noted
OVCAR-3 ovarian = conditions: 10 µM unless noted
HS 578T breast = conditions: 10 µM unless noted
NCI/ADR-RES ovarian = conditions: 10 µM unless noted

Compound	growth (SK-MEL-2 melanoma)	growth (EKVX NSCLC) [%]	growth (SN12C renal) [%]	growth (UO-31 renal)	growth (TK-10 renal)	growth (ACHN renal)	growth (CAKI-1 renal)	growth (A498 renal)	growth (CCRF-CEM leukemia)	growth (MOLT-4 leukemia)	growth (SR leukemia)	growth (RPMI-8226 leukemia)	growth (OVCAR-8 ovarian)	growth (OVCAR-5 ovarian) [%]	growth (OVCAR-4 ovarian)	growth (SK-OV-3 ovarian)	growth (IGROV1 ovarian)	growth (OVCAR-3 ovarian)	growth (HS 578T breast)	growth (NCI/ADR-RES ovarian)
c1cc(C2CCCCC2)ccc1OCCCCCCN1CCNCC1	87.8%	90.5	59.1	56.6%	57%	-7.79% (active)	55.7%	61.5%	-51.7% (active)	-48.5% (active)	-4.39% (active)	-31% (active)	48%	41.3	41.6%	83.8%	8.79% (active)	40.5%	51.9%	54.1%
COc1ccc2nc3cc(Cl)ccc3c(NCCCNC(C)=O)c2c1	52.3%	68.5	38.1	21.2%	44.2%	16.1%	40.6%	22.6%	39%	26.5%	21%	37.2%	26.8%	39.1	49.2%	49.7%	36.2%	45.8%	60.4%	41.4%
COc1ccc(C2C3(C#N)C(N)=NC(=C(C#N)C#N)C23C#N)cc1OC (stereo not given)	104%	94.6	109	91%	114%	106%	86.9%	101%	92.3%	102%	83.6%	117%	106%	93.3	110%	109%	113%	109%	96.5%	114%
CCOc1nc(-c2ccccc2)cc2c(O)c(C(=O)N/N=C/c3ccccc3O)[nH]c(=O)c12	61.3%	97.3	115	73.5%	140%	107%	101%	102%	69.4%	17.1%	28.2%	99.3%	65.4%	89.7	93%	102%	50.1%	76.7%	66.1%	5.38% (active)
c1ccc2[nH]c(-c3ccc(OCCCCCOc4ccc(-c5nc6ccccc6[nH]5)cc4)cc3)nc2c1	64%	87	19.8	78%	-50.9% (active)	35.5%	94.1%	143%	-87.9% (active)	-19.1% (active)	-22.3% (active)	-79.4% (active)	-45.6% (active)	16.1	-60.5% (active)	207%	38.3%	20.4%	4.31% (active)	-0.189% (active)
COc1cc(NC(C)CCCN)c2nc(C)ccc2c1OC (stereo not given)	99.6%	97.1	99	95.7%	110%	105%	106%	92.7%	24.8%	6.98% (active)	17.7%	69.1%	119%	95.6	94.6%	107%	103%	64.1%	105%	101%
Cc1nc2c(nnn2-c2ccccc2)c2nc(-c3ccccc3)oc(=O)c12	108%	99.3	103	86.5%	104%	105%	93.8%	98.6%	111%	112%	105%	113%	111%	105	115%	115%	111%	117%	107%	112%
CC([C@H]1CCC2C3CCC4C[C@@H](N)CC[C@]4(C)C3CC[C@@]21C)N(C)C (stereo not given in full)	91.7%	69.4	75.8	-4.26% (active)	109%	78.1%	48.8%	89.4%	42.3%	38.6%	18.5%	58.7%	85.7%	98.5	38.4%	91.1%	53.1%	71.5%	79.1%	81.5%
COc1ccc(Cn2cc3c(c2-c2ccccc2)CCc2cnoc2-3)cc1N	41%	16.5	36.2	29.7%	76.2%	31%	7.24% (active)	1.34% (active)	18%	25.3%	11.8%	23.5%	30%	54.5	44.5%	-4.08% (active)	3.29% (active)	-19.5% (active)	10.4%	-1.43% (active)
COc1ccc(C2CC(=O)c3c(O)cc(OC4OC(COC5OC(C)C(O)C(O)C5O)C(O)C(O)C4O)cc3O2)cc1O (stereo not given)	-1.88% (active)	100	108	95.3%	110%	117%	105%	132%	106%	113%	130%	123%	94.8%	96.7	103%	118%	37.7%	131%	106%	109%
COC(=O)C(C)[C@H]1CC[C@@H]2[C@]1(C)CC=C1[C@]23C=C[C@]2(C[C@@H](OC(C)=O)CC[C@]12C)C(C(=O)OC)C3C(=O)OC (stereo not given in full)	100%	86.1	100	86.7%	109%	112%	94.7%	106%	74.4%	46.7%	55.8%	60.8%	95.7%	109	85.7%	111%	98.2%	86.4%	102%	94.3%
FC(F)(F)c1cccc(-c2[nH]ncc2-c2nnnn2-c2ccccc2)c1	78.3%	52.6	65.5	72.4%	65.5%	68.6%	69.4%	43.4%	53.5%	27.1%	25.6%	29.6%	58.9%	69.6	66.4%	55.4%	56.2%	48.4%	43.6%	12.2%
COc1ccc2sc(-n3nc4nc5n(c(=O)c4c3N)-c3ccccc3Sc3ccccc3-5)nc2c1	81.5%	42.1	76.7	31.8%	102%	72.3%	57.7%	117%	68.1%	49.4%	65.2%	45.5%	81.7%	126	66.4%	91.8%	67.9%	76.6%	90.6%	74%
COc1ccc(Cn2cc3c(c2)-c2oncc2CC3)cc1OC	43%	43.7	38.9	44.1%	65.2%	44.3%	21.9%	21.4%	14.9%	31%	16.8%	35.1%	24.5%	40.3	43.4%	-12.4% (active)	17.6%	-27.4% (active)	2.04% (active)	1.63% (active)
COc1cc(-c2nc3c(c(C)nc4c3nnn4-c3ccccc3)c(=O)o2)cc(OC)c1OC	107%	115	102	87.9%	104%	103%	94.8%	61.1%	96.2%	102%	108%	105%	107%	103	114%	115%	112%	116%	103%	115%
Cc1nc2c(nnn2-c2ccccc2)c2nc(-c3ccc(Cl)cc3)oc(=O)c12	107%	110	104	83%	108%	107%	94.7%	105%	103%	113%	103%	108%	110%	104	114%	119%	111%	118%	107%	113%

From PubChem BioAssay (NCI)
